This note sets out measurements from PubChem BioAssay (NCI).

The panel holds about 83,000 compounds, 20% with a hit somewhere; the sample as a whole holds those more often.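 Plates (96-well) were seeded with cells, treated with compound at one concentration, and incubated for 48 hours before percent growth was determined.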 Values without a mark were called inactive. Active and inactive are the calls of the source. How the source made its calls: active means growth percent below 10; inactive means the rest.

Among the test systems are HCT-15 colon; HT29 colon; SNB-75 CNS; SNB-19 CNS; U251 CNS; PC-3 prostate; SK-MEL-5 melanoma; LOX IMVI melanoma; SK-MEL-28 melanoma; SK-MEL-2 melanoma; EKVX NSCLC; SN12C renal; UO-31 renal; TK-10 renal; ACHN renal; CAKI-1 renal; A498 renal; CCRF-CEM leukemia; MOLT-4 leukemia; UACC-62 melanoma.
Holding throughout (test): NCI-60 one-dose screen, 48 h (100 = growth as untreated, 0 = no growth, -100 = all killed)
What all share (conditions): 10 µM

Consider `O=C(c1ccc(O)cc1)C1[C@H](c2ccccc2Br)[C@@H](c2ccccc2)NC12C(=O)Nc1ccc(Cl)cc12` (some centres undefined), for which the growth is 12.3% in the assay on HCT-15 colon; -30.4% (active) in the assay with HT29 colon; 2.75% (active) in the assay with SNB-75 CNS; 17.2% in the assay with SNB-19 CNS; -31.9% (active) in the assay on U251 CNS; 2.91% (active) with PC-3 prostate. Moreover, the growth with SK-MEL-5 melanoma was -33% (active); in the assay on LOX IMVI melanoma it was -100% (active); with SK-MEL-28 melanoma, 29.2%; in the assay on SK-MEL-2 melanoma, -72.9% (active); with EKVX NSCLC it was 10.5%; in the assay with SN12C renal it was -46.3% (active). The growth with UO-31 renal was 13.6%; with TK-10 renal it was 7.92% (active); with ACHN renal it was 2.5% (active); in the assay on CAKI-1 renal, 8.16% (active); in the assay on A498 renal it was 9.06% (active); in the assay on CCRF-CEM leukemia, 4.97% (active). For the same molecule, in the assay on MOLT-4 leukemia, the growth is -16.2% (active).

As for `CCCCCCCCCCCCCCCCCCCC(=O)NCCc1c[nH]c2ccc(O)cc12`, the growth with HCT-15 colon is 96.2%; with HT29 colon, 121%; in the assay on SNB-75 CNS it was 129%; in the assay with SNB-19 CNS it was 104%; in the assay with U251 CNS it was 99%; with PC-3 prostate, 73.4%. Further, the growth was 110% in the assay with SK-MEL-5 melanoma; 76.7% in the assay on LOX IMVI melanoma; 106% with SK-MEL-28 melanoma; 107% in the assay with SK-MEL-2 melanoma; 101% in the assay with EKVX NSCLC; 84.9% with SN12C renal. Further, the growth in the assay on TK-10 renal is 118%; with ACHN renal, 98.8%; with CAKI-1 renal, 105%; in the assay on A498 renal, 118%; in the assay with MOLT-4 leukemia, 71.2%.

Turning to `O=c1[nH][nH]c(Nc2ccccc2)c1N=Nc1ccc(F)cc1`, the growth in the assay on HCT-15 colon was 70.1%; in the assay with HT29 colon, 107%; in the assay with SNB-75 CNS it was 59.4%; in the assay on SNB-19 CNS, 95.3%; with U251 CNS, 99.9%; in the assay on PC-3 prostate, 95.5%. In addition, the growth in the assay on SK-MEL-5 melanoma was 96.6%; in the assay on LOX IMVI melanoma it was 102%; in the assay on SK-MEL-28 melanoma, 108%; in the assay on SK-MEL-2 melanoma, 94.1%; with EKVX NSCLC it was 72.1%; with SN12C renal it was 79.6%. The growth was 66.2% in the assay with UO-31 renal; 94.5% with TK-10 renal; 86.2% in the assay with ACHN renal; 59.3% in the assay with CAKI-1 renal; 110% with A498 renal; 93.9% in the assay with CCRF-CEM leukemia.

For `Cc1cc2nc3c4ccccc4n(CCO)c3nc2cc1C`, the growth is 71.2% with HCT-15 colon; 98.1% with HT29 colon; 73.6% in the assay with SNB-75 CNS; 87.7% in the assay with SNB-19 CNS; 64.7% in the assay on U251 CNS; 57.3% in the assay with PC-3 prostate. The growth in the assay with SK-MEL-5 melanoma is 81.6%; in the assay with UACC-62 melanoma, 73.8%; in the assay with SK-MEL-28 melanoma, 91%; in the assay on SK-MEL-2 melanoma it was 101%; in the assay with EKVX NSCLC, 84.5%; in the assay with UO-31 renal, 28.6%. Besides, the growth with TK-10 renal is 165%; in the assay with ACHN renal, -6.25% (active); in the assay with CAKI-1 renal, 55.4%; in the assay on A498 renal it was 61.6%; with CCRF-CEM leukemia, 71.6%; in the assay on MOLT-4 leukemia it was 78.4%.

On to `CCOC(=O)CNC(=O)CN(Cc1ccccc1)C(=O)[C@@]1(C)CCC[C@]2(C)[C@H]3CC4C(C(C)C)=C[C@]3(CC[C@H]21)[C@@H]1C(=O)CCC(=O)[C@H]41`, for which the growth with HCT-15 colon is 17.6%; in the assay on HT29 colon, 41.1%; in the assay with SNB-75 CNS it was 86.2%; with SNB-19 CNS it was 81.1%; with U251 CNS, 63.8%; in the assay with PC-3 prostate, 35.3%. Also, the growth is 68.6% with SK-MEL-5 melanoma; -75.1% (active) with LOX IMVI melanoma; 62.7% in the assay on SK-MEL-28 melanoma; 47.4% with SK-MEL-2 melanoma; 66.2% with EKVX NSCLC; 50% in the assay with SN12C renal. The growth is 47.9% in the assay on UO-31 renal; 98.1% in the assay on TK-10 renal; 52.9% in the assay with ACHN renal; 81.3% in the assay on CAKI-1 renal; 120% in the assay with A498 renal; 16.4% in the assay with CCRF-CEM leukemia. Besides, the growth in the assay with MOLT-4 leukemia was 15.8%.

Take `C=C1CCC2C3(C)COC(c4ccccc4F)OC3CCC2(C)C1C/C=C1/C(=O)OCC1O` (centres undefined): the growth in the assay on HCT-15 colon is -20% (active); in the assay on HT29 colon, -14.6% (active); with SNB-75 CNS, -58.3% (active); with SNB-19 CNS, -93.4% (active); with U251 CNS it was -95.4% (active); in the assay on PC-3 prostate, -17.5% (active). The growth in the assay on SK-MEL-5 melanoma is -91.1% (active); with SK-MEL-28 melanoma it was -66.1% (active); in the assay on SK-MEL-2 melanoma, -59.2% (active); in the assay with EKVX NSCLC, -51.6% (active); with UO-31 renal it was -96.5% (active); in the assay on TK-10 renal, -67.1% (active). Besides, the growth was -99.4% (active) in the assay with ACHN renal; -40.7% (active) in the assay on CAKI-1 renal; 101% in the assay with A498 renal; 15.1% in the assay on CCRF-CEM leukemia; 9.47% (active) in the assay with MOLT-4 leukemia.

Regarding `Cc1ccc(/C(N)=N/c2sc(-c3ccccc3)nc2-c2ccccc2)cc1`, the growth in the assay with HCT-15 colon was 46.1%; with HT29 colon, 50.6%; in the assay with SNB-75 CNS, 82.4%; in the assay on SNB-19 CNS, 97.3%; in the assay on U251 CNS, 75.1%; in the assay with PC-3 prostate, 90.6%. Moreover, the growth with SK-MEL-5 melanoma is 89.2%; with UACC-62 melanoma, 74.6%; in the assay with SK-MEL-28 melanoma it was 81.5%; in the assay with SK-MEL-2 melanoma, 90.7%; in the assay on EKVX NSCLC, 74.2%; in the assay with TK-10 renal, 100%. In addition, the growth with ACHN renal is 76.3%; in the assay on CAKI-1 renal, 59.8%; in the assay on A498 renal, 91.1%; with CCRF-CEM leukemia, 26.7%; in the assay on MOLT-4 leukemia it was 51.5%.

Regarding `O=C(CSc1nnc(-c2ccc3nc(-c4ccccc4)[nH]c3c2)o1)Nc1ccc(Br)cc1`, the growth with HCT-15 colon was 38.1%; with HT29 colon, 64.9%; in the assay with SNB-75 CNS it was 99.1%; in the assay on SNB-19 CNS it was 49.7%; with U251 CNS, 11.5%; in the assay on PC-3 prostate, 61.4%. The growth was 86.9% in the assay with SK-MEL-5 melanoma; -4.8% (active) with LOX IMVI melanoma; 76.9% in the assay on SK-MEL-28 melanoma; 81.2% in the assay on SK-MEL-2 melanoma; 81.4% in the assay on EKVX NSCLC; 45.8% in the assay with SN12C renal. The growth in the assay with UO-31 renal was 74.4%; with TK-10 renal, 81.3%; with ACHN renal, 63%; in the assay with CAKI-1 renal it was 76.2%; with A498 renal, 101%; in the assay on CCRF-CEM leukemia it was 39.4%. The growth with MOLT-4 leukemia was 16.8%.
